The list is not random: actives were taken first. Their share in the collection is about 2.8%.
PAX8 reporter: PAX8 transcriptional activity inhibition | RMG-I TPO-luciferase reporter, SteadyGlo, 24 h | inhibition, % at 12.6 µM | 360,000 compounds, 1.2% hits | AID 652154;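 active means mean replicate inhibition at least 60% with every replicate also reaching 60%; inconclusive means only one of the two criteria is met; inactive means mean below 60% and not all replicates reaching 60%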;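 further: luciferase light reporting Pax8 driven TPO promoter activity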
EWS-Fli block: blocks EWS/Fli oncoprotein-driven transcription; A673 NR0B1-luciferase reporter, viability-normalised; inhibition, % at 12.6 µM; 350,000 compounds, 0.67% hits;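 active means mean inhibition of at least 50% after viability correction, with every replicate also passing that limit; inconclusive means mean reaches 50% but only one of two replicates passes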;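 further: firefly luciferase signal divided by Alamar Blue viability fluorescence both relative to DMSO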
LGR2 inh: inhibitors of bursicon-induced Drosophila LGR2 receptor cAMP signaling; HEK293 LGR2, CRE-luciferase, bursicon-stimulated, 4 h; inhibition, % at 9.99 µM; 380,000 compounds, 0.35% hits; AID 720647;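 active means drop in luminescence signal, shown as inhibition above about 50% in the replicate tests, limit read from the data, passing the limit was not always enough; inconclusive means probably only some replicates passing the limit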;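 further: agonist challenge used bursicon conditioned medium at about half maximal strength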
TROY NFkB inh: TROY signaling inhibition; Q293 LMP1-TROYcd NF-kB luciferase reporter, 4 h; inhibition, % at 10 µM; 360,000 compounds, 0.98% hits;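 active means compounds whose plate-normalised and pattern-corrected inhibition of the luciferase reporter signal at the single screening dose is 50% or more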
TWEAK-Fn14 inh: blocks TWEAK-Fn14 interaction in a reporter cell assay; TWEAK-stimulated Fn14 reporter cells, luciferase luminescence, 8 h; 360,000 compounds, 2% hits; AID 1159606; inhibition, % at 10 µM; in the data active means inhibition above about 50%
Large screens that a line does not name were inactive.

COc1cccc2oc3ccc(C#CC4(N)CCCCC4)cc3c(=O)c12	none
CN(C)CCCNC(=O)C[C@@H]1CC[C@H]2[C@@H](COC[C@H](O)CN2S(=O)(=O)c2ccc(F)cc2)O1	none (no result: TROY NFkB inh, TWEAK-Fn14 inh)
C[C@@]12C(C[C@H](O)[C@@]34C[C@@H](CCC13)[C@@H](CO)C4=O)[C@](C)(C(=O)O)CC[C@@H]2O (some centres not stated)	none
C[C@@H]1CCCCO[C@H](CN(C)Cc2ccc(C(=O)O)cc2)[C@H](C)CN([C@@H](C)CO)C(=O)c2cc(NC(=O)Nc3ccccc3)ccc2O1	none (no result: TROY NFkB inh, TWEAK-Fn14 inh)
CC1(C)CC(=O)c2c(-c3cccs3)n[nH]c2C1	TWEAK-Fn14 inh 54.9 (no result: PAX8 reporter, EWS-Fli block, LGR2 inh)
O=C(NNc1nc2ccc(Cl)cc2s1)c1cc(-c2cccs2)nc2ccccc12	TWEAK-Fn14 inh 58.1 (no result: LGR2 inh)
COc1ccc(-c2cn(CC[C@H]3CC[C@H](NC(=O)Cc4ccccn4)[C@@H](CO)O3)nn2)cc1	PAX8 reporter 86 (no result: TROY NFkB inh, TWEAK-Fn14 inh)
C(=N\Nc1nc2ccccc2[nH]1)/c1ccc2c(c1)OCCO2	none
CCc1ccccc1C1C(=O)c2ccccc2C1=O	none
O=C(c1ccc(F)cc1)N1CCCCN2[C@H](C1)[C@@H](c1ccc(-c3ccc(F)cc3)cc1)[C@@H]2CO	none (no result: LGR2 inh, TROY NFkB inh, TWEAK-Fn14 inh)
CC(C)NC(=O)Nc1ccc2c(c1)C(=O)N([C@H](C)CO)C[C@@H](C)[C@H](CN(C)CC1CCCCC1)OCCCC[C@@H](C)O2	none (no result: EWS-Fli block, TROY NFkB inh, TWEAK-Fn14 inh)
Cc1oc(-c2cc(F)ccc2F)nc1CN1CCN(c2ncnc3ccccc23)CC1	TWEAK-Fn14 inh 52.2
Cc1ccc(Cc2c(-c3ccco3)nc3c4ccccc4ccn23)cc1	TWEAK-Fn14 inh 81
COc1ccc(S(=O)(=O)N(C)C[C@@H]2Oc3ccc(NC(=O)CCCCCC(=O)Nc4ccccc4N)cc3C(=O)N([C@H](C)CO)C[C@@H]2C)cc1	none (no result: PAX8 reporter, TROY NFkB inh, TWEAK-Fn14 inh)
C=C1CC2(CC(c3ccccc3)OC(c3ccccc3)C2)OC1=O (configuration not stated)	TWEAK-Fn14 inh 86.8
O=C1OCC2=C1C(c1ccc(F)cc1)c1cc3c(cc1N2)OCCO3 (configuration not stated)	PAX8 reporter 85.3
COC(=O)c1ccc2c(=O)n(CCCCCC(=O)O)c(=S)[nH]c2c1	TWEAK-Fn14 inh 53.5 (no result: EWS-Fli block)
CCC(=O)NC(c1cc(Cl)c2cccnc2c1O)C1CC1 (configuration not stated)	PAX8 reporter 66
CCOc1ccc2ccccc2c1/C=N\NC(=O)c1ccc([N+](=O)[O-])cc1	none
COc1ccc(NC(=O)Nc2ccc3c(c2)C(=O)N([C@H](C)CO)C[C@H](C)[C@@H](CN(C)Cc2ccncc2)O3)cc1	none (no result: LGR2 inh, TROY NFkB inh, TWEAK-Fn14 inh)
Oc1c(I)cc(Cl)c2cccnc12	PAX8 reporter 79 (no result: LGR2 inh)
CCN(CC(=O)Nc1c(F)cccc1F)C(=O)c1cc(S(=O)(=O)N2CCOCC2)ccc1N1CCCC1	PAX8 reporter 72.4
COc1ccc(S(=O)(=O)N(C)C[C@@H]2OCCCC[C@H](C)Oc3ccc(NS(=O)(=O)c4cccs4)cc3C(=O)N([C@H](C)CO)C[C@H]2C)cc1	none (no result: TROY NFkB inh, TWEAK-Fn14 inh)
CC1CN(c2nc3ccccn3c(=O)c2/C=C(\C#N)C(N)=O)CC(C)O1 (configuration not stated)	TWEAK-Fn14 inh 91
COc1ccc(NC(=O)CCCC(=O)NCCc2ccc(OC)c(OC)c2)cc1	TWEAK-Fn14 inh 89
CCc1c(C(=O)N/N=C/c2ccc(OCc3ccc(F)cc3)c(OC)c2)nnn1-c1nonc1N	TWEAK-Fn14 inh 54.9
Cc1nnc(N2C(=O)c3cccc4c([N+](=O)[O-])ccc(c34)C2=O)s1	EWS-Fli block 68
CC(C)NC(=O)N1CCCCN2[C@@H](CO)[C@H](c3ccc(C#CC4CC4)cc3)[C@@H]2C1	none (no result: TROY NFkB inh, TWEAK-Fn14 inh)
CC(=O)Nc1cc(-c2cccc(NS(C)(=O)=O)c2)cn2c(-c3ccc(F)c(Cl)c3)cnc12	TWEAK-Fn14 inh 92
CC(=O)Nc1ccc(S(=O)(=O)NCCC(=O)OCc2nnc(-c3ccccc3)o2)cc1	none
C[C@H]1CCCCO[C@@H](CN(C)Cc2ccccc2)[C@@H](C)CN([C@@H](C)CO)C(=O)c2cc(NS(=O)(=O)c3cn(C)cn3)ccc2O1	none (no result: TROY NFkB inh, TWEAK-Fn14 inh)
O=C1CN(Cc2ccc(F)cc2)C[C@@H]2[C@@H](c3ccc(Br)cc3)[C@H](CO)N12	none (no result: TROY NFkB inh, TWEAK-Fn14 inh)
CC(=O)Nc1ccc(Sc2ncnc3scc(-c4ccccc4)c23)cc1	TWEAK-Fn14 inh 61.9 (no result: EWS-Fli block)
C/C(=N\NC(=S)NC1CCCCC1)c1ccccc1	TROY NFkB inh 54 (no result: EWS-Fli block)
O=C(Nc1cccc(F)c1)N[C@@H]1CC[C@@H](CCNS(=O)(=O)c2cccc(Cl)c2)O[C@@H]1CO	PAX8 reporter 107 (no result: TROY NFkB inh, TWEAK-Fn14 inh)
CCOc1ccccc1C(=O)N/N=C/c1coc2ccc(C)cc2c1=O	none
O=C(C[C@@H]1CC[C@@H]2[C@H](COC[C@H](O)CN2C(=O)C2CC2)O1)NCc1ccccc1Cl	none (no result: TROY NFkB inh, TWEAK-Fn14 inh)
CN1c2ccccc2C(C)(C)C12C=Nc1c(ccc3ccccc13)O2 (configuration not stated)	TROY NFkB inh 70, TWEAK-Fn14 inh 71 (no result: PAX8 reporter, EWS-Fli block)
C[C@H](CO)N1C[C@H](C)[C@@H](CN(C)C(=O)Cc2ccccc2)OCCCC[C@H](C)Oc2ccc(NC(=O)Nc3ccc(C(F)(F)F)cc3)cc2C1=O	PAX8 reporter 87.0 (no result: TROY NFkB inh, TWEAK-Fn14 inh)
O=c1[nH]c(-c2ccccc2F)nc2c1sc(=S)n2Cc1ccccc1	TROY NFkB inh 58, TWEAK-Fn14 inh 61
O=c1cc[nH]c2ccc(Cl)cc12	none
C[C@@H]1CCCCO[C@H](CN(C)Cc2ccncc2)[C@H](C)CN([C@@H](C)CO)C(=O)c2cc(NC(=O)C3CCCCC3)ccc2O1	PAX8 reporter 67, EWS-Fli block inconclusive (no result: TROY NFkB inh, TWEAK-Fn14 inh)
COc1ccc2c3c([nH]c2c1)[C@H](CO)N(C(=O)c1ccccc1)CC31CCN(C(=O)Nc2cccc(F)c2)CC1	none (no result: PAX8 reporter, TROY NFkB inh, TWEAK-Fn14 inh)
O=C(/C=C/c1ccc([N+](=O)[O-])cc1)Nc1ncc([N+](=O)[O-])s1	LGR2 inh 94, TWEAK-Fn14 inh 66
COc1ccc(C(=O)/C(C#N)=N/Nc2ccc([N+](=O)[O-])cc2)cc1	PAX8 reporter 90, TROY NFkB inh 63, TWEAK-Fn14 inh 59
CN1c2ccc(C3=CCCCC3)cc2[C@H]2[C@H](CCN2C(=O)NC2CCCCC2)[C@@H]1CO	PAX8 reporter 77 (no result: TROY NFkB inh, TWEAK-Fn14 inh)
Cc1cc(C(=O)COc2cccnc2[N+](=O)[O-])c(C)n1-c1ccccc1F	none
CNc1nnc(-c2ccc(N(C)C)cc2)s1	TWEAK-Fn14 inh 62 (no result: PAX8 reporter, EWS-Fli block, LGR2 inh)
O=C(NCCc1ccccc1)c1ccccc1Cl	LGR2 inh 58, TWEAK-Fn14 inh 78
ClC(Cl)(Cl)c1nc2ccccc2n2nncc12	PAX8 reporter 86.3
O=C(c1cccc(F)c1)N1CCCCN2[C@@H](CO)[C@@H](c3ccc(/C=C/c4ccccc4)cc3)[C@@H]2C1	none (no result: TROY NFkB inh, TWEAK-Fn14 inh)
CCCC(=O)Nc1ccc(Sc2ccc([N+](=O)[O-])cc2)cc1	none (no result: PAX8 reporter, EWS-Fli block, LGR2 inh)
Clc1ccc(OCc2nnc3n2N=C(c2ccc4c(c2)OCCO4)CS3)c(Cl)c1	TROY NFkB inh 60, TWEAK-Fn14 inh 53 (no result: EWS-Fli block, LGR2 inh)
CN(C)c1ccc(CNC(=O)C2(C)Cc3c(-c4ccc(N(C)C)cc4)ccnc3O2)cc1 (configuration not stated)	none
Cc1noc(C)c1CSCC(=O)Nc1nc(-c2ccc(F)c(F)c2)cs1	TROY NFkB inh 72, TWEAK-Fn14 inh 77
COc1cc(/C=C(\C#N)c2nc3ccc(C)cc3[nH]2)c([N+](=O)[O-])cc1OC	none (no result: PAX8 reporter, EWS-Fli block)
COc1ccc(CCN(C(=S)Nc2ccccc2)C2CC(=O)N(c3ccccc3)C2=O)cc1 (configuration not stated)	none (no result: PAX8 reporter, EWS-Fli block, LGR2 inh)
